In the supplement of paper PMC10849652:
About 7,900 targets were measured; listed, in parts, are those with a hit and a random draw of the rest. About 0.6% of all pairs of compound and target were hits.

Legend:
Experiment in all cases: log2 fold change, soluble protein after heating vs DMSO (PISA); higher = thermal stabilisation; K562 cells, 10 uM, 30 min; active = over 0.2 and 3.5 SD of the protein, either way, in both replicates (recomputed)
[1] = compound: C1COCCN1CCN2C3=CC=CC=C3N=C2NC(=O)C4=CC(=CC=C4)[N+](=O)[O-] [IRAK-1-4 Inhibitor I]
In short: (§1)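 K562 cells at 2×10^6 cells/mL were treated with 10 μM compound for 30 min. Aliquots were heated for 3 min across 48°C-58°C, pooled, and extracted in PBS with 0.5% NP-40 at 4°C; soluble protein was the supernatant after 21,000xg for 90 min. Soluble protein was quantified by TMTpro 16plex LC-MS/MS with channel sums equalised, and reported as log2 fold change in thermal stability against DMSO controls, with values from duplicates.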

[2] = compound: C=CC(=O)N1CCC[C@@H](n2nc(-c3ccc(Oc4ccccc4)cc3)c3c(N)ncnc32)C1 [ibrutinib]
In short: as §1

[3] = compound: CC(=O)c1cnc2ccc(-c3cc(Cl)c(O)c(Cl)c3)nc2c1N[C@H]1CC[C@H](CN(C)C)CC1
In short: as §1

[4] = compound: CC(C)(C)Cn1c(N)nc2ccc(-c3[nH]c(C(C)(C)C)nc3-c3ccc(F)cc3)nc21 [ralimetinib]
In short: as §1

[5] = compound: CC(C)(O)CC(=O)NCCn1ccc2ncnc(Nc3ccc(Oc4cccc(C(F)(F)F)c4)c(Cl)c3)c21
In short: as §1

[6] = compound: CC(C)C1=C2N=C(C=C(N2N=C1)NCC3=CC=CC=C3)NCCCCCCN
In short: as §1

[7] = compound: CC(C)C[C@@H](C=O)NC(=O)[C@H](CC(C)C)NC(=O)[C@H](CC(C)C)NC(=O)OCc1ccccc1
In short: as §1

[8] = compound: CC(C)N(C[C@H]1O[C@@H](n2cnc3c(N)ncnc32)[C@H](O)[C@@H]1O)[C@H]1C[C@@H](CCc2nc3cc(C(C)(C)C)ccc3[nH]2)C1 [pinometostat]
In short: as §1

[9] = compound: CC1=C(C(CC(=O)N1)C2=CC=C(C=C2)C(F)(F)F)C(=O)NC3=C(C=C4C(=C3)C=NN4)F
In short: as §1

[10] = compound: CC1=C(C2=C(C=C1)C(=O)C3=CC=CC=C3N2CCCN)C
In short: as §1

Measured: log2 fold change

RBBP6 (UniProt Q7Z6E9)
Sequence of UniProt Q7Z6E9 (Q7Z6E9 whole entry, looked up): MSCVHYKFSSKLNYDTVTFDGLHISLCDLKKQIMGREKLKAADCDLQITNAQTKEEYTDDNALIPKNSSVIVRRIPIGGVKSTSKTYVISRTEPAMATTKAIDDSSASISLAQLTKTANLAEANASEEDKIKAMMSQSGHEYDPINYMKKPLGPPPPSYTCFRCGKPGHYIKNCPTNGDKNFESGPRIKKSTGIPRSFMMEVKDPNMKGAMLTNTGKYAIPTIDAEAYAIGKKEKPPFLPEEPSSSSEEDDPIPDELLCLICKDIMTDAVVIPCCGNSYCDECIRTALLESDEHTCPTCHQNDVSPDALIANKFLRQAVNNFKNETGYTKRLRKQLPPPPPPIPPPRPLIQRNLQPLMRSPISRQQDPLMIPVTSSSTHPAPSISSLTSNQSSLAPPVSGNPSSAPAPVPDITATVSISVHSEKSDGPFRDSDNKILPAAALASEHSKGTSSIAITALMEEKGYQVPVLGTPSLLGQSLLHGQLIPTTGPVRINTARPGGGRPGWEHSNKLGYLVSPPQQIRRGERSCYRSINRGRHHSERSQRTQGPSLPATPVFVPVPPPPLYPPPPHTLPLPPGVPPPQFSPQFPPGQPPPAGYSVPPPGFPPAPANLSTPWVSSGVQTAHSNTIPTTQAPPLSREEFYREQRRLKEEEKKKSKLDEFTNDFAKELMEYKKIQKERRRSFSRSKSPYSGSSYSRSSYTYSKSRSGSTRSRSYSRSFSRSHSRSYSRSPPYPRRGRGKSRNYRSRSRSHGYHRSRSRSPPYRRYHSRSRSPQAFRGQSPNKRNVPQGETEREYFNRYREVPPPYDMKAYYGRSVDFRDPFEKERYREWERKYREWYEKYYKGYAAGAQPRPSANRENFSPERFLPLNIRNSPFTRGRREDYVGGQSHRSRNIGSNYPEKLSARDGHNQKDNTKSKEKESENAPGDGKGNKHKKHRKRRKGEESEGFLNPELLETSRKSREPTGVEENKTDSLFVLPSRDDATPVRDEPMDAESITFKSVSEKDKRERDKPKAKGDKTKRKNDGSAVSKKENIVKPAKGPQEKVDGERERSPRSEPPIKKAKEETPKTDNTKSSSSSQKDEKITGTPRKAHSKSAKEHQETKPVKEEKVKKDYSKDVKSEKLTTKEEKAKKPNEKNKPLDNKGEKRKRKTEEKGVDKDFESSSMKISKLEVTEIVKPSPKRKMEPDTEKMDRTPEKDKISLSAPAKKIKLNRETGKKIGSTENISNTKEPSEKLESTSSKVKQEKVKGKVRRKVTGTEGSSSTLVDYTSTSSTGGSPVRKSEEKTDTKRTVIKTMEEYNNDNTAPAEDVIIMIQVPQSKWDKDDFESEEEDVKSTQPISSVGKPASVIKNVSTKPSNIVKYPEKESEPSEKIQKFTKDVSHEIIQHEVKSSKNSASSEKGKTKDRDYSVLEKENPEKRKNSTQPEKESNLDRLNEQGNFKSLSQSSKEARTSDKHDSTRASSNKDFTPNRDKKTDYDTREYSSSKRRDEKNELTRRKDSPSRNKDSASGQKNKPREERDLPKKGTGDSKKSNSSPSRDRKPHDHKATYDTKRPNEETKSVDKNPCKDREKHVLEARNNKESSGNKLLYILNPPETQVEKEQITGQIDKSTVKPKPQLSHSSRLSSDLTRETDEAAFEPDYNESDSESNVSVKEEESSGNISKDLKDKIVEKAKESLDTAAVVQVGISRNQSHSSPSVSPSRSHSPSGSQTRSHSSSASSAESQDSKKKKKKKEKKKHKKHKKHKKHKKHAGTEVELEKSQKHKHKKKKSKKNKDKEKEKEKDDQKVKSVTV
inactive: [1] -0.099 | [2] -0.082 | [3] -0.114 | [4] 0.02 | [5] 0.044 | [6] -0.089 | [7] -0.023 | [8] -0.078 | [9] -0.021 | [10] -0.022

RAVER1 (UniProt E9PAU2)
inactive: [1] -0.062 | [2] 0.033 | [3] -0.308 | [4] 0.082 | [5] -0.263 | [6] -0.409 | [7] -0.042 | [8] 0.052 | [9] 0.016 | [10] -0.694

RPS27A (UniProt P62979)
inactive: [1] -0.055 | [2] 0.141 | [3] 0.054 | [4] 0.082 | [5] 0.216 | [6] 0.051 | [7] 0.114 | [8] 0.078 | [9] 0.157
active: [10] -0.557

RPS6KA2 isoform 2 (UniProt Q15349)
inactive: [1] 0.001 | [2] -0.066 | [3] -0.178 | [5] -0.082 | [6] -0.082 | [7] 0.07 | [8] 0.01 | [9] 0.016 | [10] 0.006
active: [4] -0.492

RNASET2 (UniProt O00584)
inactive: [1] 0.028 | [2] 0.042 | [3] 0 | [4] -0.082 | [5] 0.029 | [6] -0.206 | [7] -0.004 | [8] -0.014 | [9] 0.045 | [10] -0.061

RPS19 (UniProt P39019)
active: [10] -0.523
inactive: [1] -0.085 | [2] 0.052 | [3] 0.05 | [4] 0.064 | [5] 0.03 | [6] -0.025 | [7] 0.039 | [8] 0.084 | [9] 0.026

RBM27 (UniProt Q9P2N5)
active: [3] -0.338 | [6] -0.479
inactive: [1] -0.123 | [2] 0.023 | [4] -0.045 | [5] -0.063 | [7] 0.042 | [8] 0.028 | [9] 0.088 | [10] 0.05

SCYL3 isoform 2 (UniProt Q8IZE3)
inactive: [1] 0.087 | [2] 0.02 | [3] -0.002 | [4] -0.043 | [5] -0.063 | [6] -0.052 | [7] -0.002 | [8] 0.054 | [9] 0.013 | [10] -0.146

RNF220 (UniProt Q5VTB9)
inactive: [1] 0.017 | [2] -0.032 | [3] -0.02 | [4] -0.045 | [5] 0.021 | [6] -0.011 | [7] -0.046 | [8] -0.076 | [9] -0.023 | [10] 0.004

SCAMP2 (UniProt H3BUB6)
inactive: [1] 0.078 | [2] 0.103 | [3] -0.171 | [4] -0.278 | [5] 0.102 | [6] -0.055 | [7] 0.192 | [8] 0.053 | [9] 0.111 | [10] 0.059

RETSAT (UniProt Q6NUM9)
inactive: [1] -0.09 | [2] 0.042 | [3] 0.01 | [4] 0.012 | [5] 0.178 | [6] -0.048 | [7] -0.007 | [8] -0.012 | [9] -0.037 | [10] 0.059

SH3GLB2 (UniProt Q9NR46)
active: [6] -0.27
inactive: [1] 0.028 | [2] 0.004 | [3] -0.047 | [4] 0.033 | [5] 0.028 | [7] 0.066 | [8] -0.004 | [9] 0.001 | [10] -0.021

SKP1 (UniProt P63208)
inactive: [1] 0.069 | [2] 0.054 | [3] 0.03 | [4] -0.02 | [5] -0.045 | [6] 0.068 | [7] -0.069 | [8] -0.08 | [9] 0.042 | [10] -0.049

SELENOH (UniProt Q8IZQ5)
Sequence of UniProt Q8IZQ5 (Q8IZQ5 whole entry, looked up): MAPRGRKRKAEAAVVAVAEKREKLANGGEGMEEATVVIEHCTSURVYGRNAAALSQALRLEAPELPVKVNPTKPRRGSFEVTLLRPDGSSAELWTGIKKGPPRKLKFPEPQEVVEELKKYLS
inactive: [1] -0.018 | [2] -0.039 | [3] 0.13 | [4] 0.086 | [5] -0.017 | [6] 0.059 | [7] -0.012 | [8] -0.012 | [9] -0.052 | [10] 0.057

RRS1 (UniProt Q15050)
inactive: [1] -0.084 | [2] 0.04 | [3] 0.217 | [4] 0.118 | [5] 0.229 | [6] 0.312 | [7] 0.067 | [8] 0.297 | [9] -0.11
active: [10] -1

RPS20 isoform 2 (UniProt P60866)
inactive: [1] -0.103 | [2] 0.012 | [3] 0.02 | [4] 0.041 | [5] 0.046 | [6] -0.03 | [7] 0.012 | [8] 0.123 | [9] 0.195
active: [10] -0.368

RPA3 (UniProt P35244)
Sequence of UniProt P35244 (P35244 whole entry, looked up): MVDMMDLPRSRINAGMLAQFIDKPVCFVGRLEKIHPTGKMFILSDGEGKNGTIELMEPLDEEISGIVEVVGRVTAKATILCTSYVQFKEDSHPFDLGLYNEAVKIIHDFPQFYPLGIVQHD
inactive: [1] 0.02 | [2] 0.029 | [3] 0.016 | [4] 0.038 | [5] -0.097 | [6] -0.025 | [7] -0.137 | [8] 0.016 | [9] 0.063 | [10] 0.129

SHCBP1 (UniProt Q8NEM2)
Sequence of UniProt Q8NEM2 (Q8NEM2 whole entry, looked up): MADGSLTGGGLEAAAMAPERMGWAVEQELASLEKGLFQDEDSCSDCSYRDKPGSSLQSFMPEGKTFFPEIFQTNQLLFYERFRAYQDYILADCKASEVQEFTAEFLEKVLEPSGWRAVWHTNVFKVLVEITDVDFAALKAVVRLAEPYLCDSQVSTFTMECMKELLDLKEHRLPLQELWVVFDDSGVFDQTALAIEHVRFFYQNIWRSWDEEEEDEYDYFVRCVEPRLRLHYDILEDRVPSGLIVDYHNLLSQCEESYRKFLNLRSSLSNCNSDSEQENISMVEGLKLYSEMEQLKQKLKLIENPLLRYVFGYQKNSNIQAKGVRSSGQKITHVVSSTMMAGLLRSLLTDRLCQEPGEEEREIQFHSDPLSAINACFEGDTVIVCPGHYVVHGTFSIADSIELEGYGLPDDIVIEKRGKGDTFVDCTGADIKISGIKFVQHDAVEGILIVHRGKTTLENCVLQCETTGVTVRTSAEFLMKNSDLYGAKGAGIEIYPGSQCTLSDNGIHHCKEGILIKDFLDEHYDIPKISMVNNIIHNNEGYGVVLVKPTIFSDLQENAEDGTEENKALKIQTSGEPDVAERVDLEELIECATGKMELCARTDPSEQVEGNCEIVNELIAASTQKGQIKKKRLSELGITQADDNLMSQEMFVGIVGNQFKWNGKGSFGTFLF
active: [6] -0.516
inactive: [1] -0.11 | [2] -0.072 | [3] -0.013 | [4] 0.025 | [5] -0.121 | [7] 0.012 | [8] 0.066 | [9] 0.074 | [10] 0.02

RIOK2 (UniProt Q9BVS4)
inactive: [1] -0.061 | [2] 0.013 | [4] 0.119 | [5] 0 | [6] -0.014 | [7] 0.084 | [8] 0.132 | [9] -0.014 | [10] -0.068
active: [3] 0.465

RNF187 (UniProt Q5TA31)
Sequence of UniProt Q5TA31 (Q5TA31 whole entry, looked up): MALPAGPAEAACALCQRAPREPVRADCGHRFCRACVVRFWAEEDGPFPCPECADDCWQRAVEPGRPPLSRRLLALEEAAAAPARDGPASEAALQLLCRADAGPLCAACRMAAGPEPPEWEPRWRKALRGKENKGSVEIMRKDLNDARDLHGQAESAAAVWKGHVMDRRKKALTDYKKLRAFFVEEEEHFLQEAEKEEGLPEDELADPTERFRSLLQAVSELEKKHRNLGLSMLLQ
inactive: [1] 0.059 | [2] 0.045 | [3] -0.124 | [4] 0.039 | [5] 0.024 | [6] 0.077 | [8] -0.075 | [9] 0.046 | [10] -0.226
active: [7] 0.424

RCN3 (UniProt Q96D15)
Sequence of UniProt Q96D15 (Q96D15 whole entry, looked up): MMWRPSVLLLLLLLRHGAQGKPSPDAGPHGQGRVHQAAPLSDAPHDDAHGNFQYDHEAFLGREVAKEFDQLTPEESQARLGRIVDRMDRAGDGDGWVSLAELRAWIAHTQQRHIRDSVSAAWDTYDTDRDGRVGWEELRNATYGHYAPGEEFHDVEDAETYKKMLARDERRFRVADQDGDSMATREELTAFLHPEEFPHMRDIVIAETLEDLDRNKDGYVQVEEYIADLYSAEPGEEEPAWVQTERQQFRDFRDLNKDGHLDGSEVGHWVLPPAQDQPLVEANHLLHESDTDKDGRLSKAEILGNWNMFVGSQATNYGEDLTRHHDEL
inactive: [1] 0.131 | [2] 0.075 | [3] -0.048 | [4] -0.013 | [5] 0.013 | [6] 0.047 | [7] 0.026 | [8] -0.035 | [9] 0.05 | [10] -0.031

RTN4IP1 (UniProt Q8WWV3)
inactive: [1] -0.036 | [2] 0.214 | [3] -0.326 | [4] 0.034 | [5] -0.046 | [6] 0.063 | [7] -0.009 | [8] 0.02 | [9] -0.039 | [10] 0.14

SAFB2 (UniProt Q14151)
inactive: [1] -0.065 | [2] -0.012 | [3] 0.026 | [4] 0.037 | [5] 0.165 | [6] 0.042 | [7] 0.049 | [8] 0.05 | [9] 0.018 | [10] -0.074

RB1CC1 (UniProt Q8TDY2)
Sequence of UniProt Q8TDY2 (Q8TDY2 whole entry, looked up): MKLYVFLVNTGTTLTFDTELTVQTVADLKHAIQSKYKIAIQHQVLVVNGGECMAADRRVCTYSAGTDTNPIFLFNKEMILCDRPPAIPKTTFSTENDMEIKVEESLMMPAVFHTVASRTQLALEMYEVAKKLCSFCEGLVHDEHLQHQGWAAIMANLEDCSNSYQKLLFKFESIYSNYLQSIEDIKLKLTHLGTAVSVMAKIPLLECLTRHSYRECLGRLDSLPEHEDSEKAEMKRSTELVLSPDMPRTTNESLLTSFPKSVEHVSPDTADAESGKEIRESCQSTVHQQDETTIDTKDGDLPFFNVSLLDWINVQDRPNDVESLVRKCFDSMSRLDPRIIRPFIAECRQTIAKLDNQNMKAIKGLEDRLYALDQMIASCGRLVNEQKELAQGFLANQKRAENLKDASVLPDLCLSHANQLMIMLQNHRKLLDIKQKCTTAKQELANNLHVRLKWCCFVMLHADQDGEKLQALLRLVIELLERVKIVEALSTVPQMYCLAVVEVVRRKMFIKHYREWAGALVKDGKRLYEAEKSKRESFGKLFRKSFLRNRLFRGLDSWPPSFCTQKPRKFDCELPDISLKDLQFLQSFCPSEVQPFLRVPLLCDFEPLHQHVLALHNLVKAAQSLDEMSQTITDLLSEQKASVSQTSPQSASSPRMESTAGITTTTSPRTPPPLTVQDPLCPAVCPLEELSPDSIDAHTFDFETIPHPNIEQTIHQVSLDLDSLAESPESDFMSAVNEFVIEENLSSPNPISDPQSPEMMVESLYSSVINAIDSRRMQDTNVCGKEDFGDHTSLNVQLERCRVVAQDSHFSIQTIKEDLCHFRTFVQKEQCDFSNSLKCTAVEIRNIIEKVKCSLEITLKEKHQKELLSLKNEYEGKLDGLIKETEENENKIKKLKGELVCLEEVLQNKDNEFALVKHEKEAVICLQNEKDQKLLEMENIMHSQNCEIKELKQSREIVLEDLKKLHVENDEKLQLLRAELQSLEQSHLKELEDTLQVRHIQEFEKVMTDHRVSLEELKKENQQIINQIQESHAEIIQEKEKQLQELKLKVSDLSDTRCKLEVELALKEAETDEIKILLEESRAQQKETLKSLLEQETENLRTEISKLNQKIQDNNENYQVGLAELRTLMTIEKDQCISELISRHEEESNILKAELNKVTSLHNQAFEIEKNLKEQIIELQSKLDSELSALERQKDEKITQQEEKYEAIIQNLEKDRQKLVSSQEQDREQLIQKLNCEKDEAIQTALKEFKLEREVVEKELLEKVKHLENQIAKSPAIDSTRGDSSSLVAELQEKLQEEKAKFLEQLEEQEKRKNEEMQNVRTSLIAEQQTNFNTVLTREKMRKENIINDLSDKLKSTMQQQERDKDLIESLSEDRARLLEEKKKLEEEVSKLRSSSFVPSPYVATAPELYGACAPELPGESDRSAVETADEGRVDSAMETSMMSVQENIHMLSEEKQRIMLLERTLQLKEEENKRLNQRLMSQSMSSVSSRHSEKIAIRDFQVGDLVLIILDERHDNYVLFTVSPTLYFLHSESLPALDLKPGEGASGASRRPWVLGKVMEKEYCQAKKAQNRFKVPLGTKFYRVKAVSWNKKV
inactive: [1] 0.092 | [2] 0.094 | [3] 0.045 | [4] 0.089 | [5] -0.11 | [6] 0.045 | [7] 0.03 | [8] -0.023 | [9] -0.015 | [10] 0.041

RBM25 (UniProt P49756)
inactive: [1] 0.031 | [2] 0.01 | [3] -0.032 | [4] 0.102 | [5] -0.044 | [6] 0.026 | [7] 0.057 | [8] -0.039 | [9] -0.001 | [10] 0.042

RABGGTA (UniProt Q92696)
inactive: [1] 0.064 | [2] -0.021 | [3] -0.02 | [4] -0.038 | [5] -0.021 | [6] 0.049 | [7] -0.041 | [8] -0.027 | [9] 0 | [10] 0.046

RMC1 (UniProt Q96DM3)
inactive: [1] 0.038 | [2] 0.03 | [3] -0.026 | [4] -0.025 | [5] -0.002 | [6] -0.209 | [7] 0.011 | [8] -0.015 | [9] 0.028 | [10] 0.039

ROR2 (UniProt Q01974)
inactive: [1] -0.003 | [2] -0.014 | [4] 0.045 | [5] -0.058 | [6] -0.018 | [7] -0.001 | [8] 0.045 | [9] -0.059 | [10] 0.115
active: [3] -0.72

RPS13 (UniProt P62277)
active: [10] -0.759
inactive: [1] -0.096 | [2] 0.035 | [3] 0.103 | [4] 0.13 | [5] 0.071 | [6] -0.031 | [7] 0.137 | [8] 0.345 | [9] 0.035

SDHC (UniProt Q99643)
Sequence of UniProt Q99643 (Q99643 whole entry, looked up): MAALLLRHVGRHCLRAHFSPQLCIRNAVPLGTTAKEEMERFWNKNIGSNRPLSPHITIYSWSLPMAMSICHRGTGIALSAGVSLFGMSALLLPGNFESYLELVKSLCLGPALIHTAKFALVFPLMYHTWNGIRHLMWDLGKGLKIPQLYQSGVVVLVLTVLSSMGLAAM
inactive: [1] 0.095 | [2] 0.004 | [3] 0.025 | [4] -0.055 | [5] -0.185 | [6] 0.012 | [7] -0.286 | [8] -0.086 | [9] 0.193 | [10] 0.108
